15 compounds from PubChem BioAssay can be followed below.

Test [1] has as its system Wnt5a (protein binding on small-molecule microarray). The experiment in a line: small molecules binding Wnt5a protein – biophysical, small-molecule microarray, 635/667 nm fluorescence, primary screen (AID 1142).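 Further: fluorescence read at 667 nm with signal to noise per printed feature.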 As to conditions: 635 nm fluorescence, higher = more signal.
Test [2] is described as follows: ATP-based viability of Huh7 replicon cells – cell-based, CellTiter-Glo luminescence, basal, 48 h, cytotoxicity control for HCV replication inhibitor project, primary screen (AID 1143).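 Further: Huh7 hepatoma cells carrying a hepatitis C replication reporter with no stimulus; test concentration not given here.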 As to conditions: higher = more signal, called active from +8 up or from −8 down. A general note: Replicon systems follow genome replication, usually without infectious particles.
The nature of test [3]: Pseudomonas biofilm growth suppression – PAO1 strain, BacTiter-Glo luminescence, LB-PBS, primary screen (AID 1144). As to conditions: P. aeruginosa PAO1 biofilm, 12 h, higher = more signal.
A short description of test [4]: basal CRE-LacZ reporter activity in PC12 – cell-based, unstimulated, primary screen (AID 1145). As to conditions: no forskolin, luminescence, 4.5 h, higher = more signal, called active from +8 up or from −8 down.
Test [5] in a line: forskolin-driven CRE-LacZ activity in PC12 – cell-based, CRE-LacZ reporter, forskolin-stimulated, primary screen (AID 1146).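 Further: PC12 cells with 6xCRE LacZ reporter stimulated by forskolin 10 µM; beta-galactosidase reporter signal reflecting CREB driven transcription.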 As to conditions: luminescence, 4.5 h, higher = more signal, called active from +8 up or from −8 down.
Test [6] deals with Streptavidin (Streptomyces avidinii) (UniProt P22629). The test can be described thus: compounds binding control protein streptavidin – biophysical, small-molecule microarray, 635/667 nm fluorescence, artefact control for SMM compound annotation, primary screen (AID 1147).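 Further: signal reflects streptavidin binding to arrayed compounds as a control protein.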 As to conditions: higher = more signal.
The nature of test [7]: probe aInhba binding on compound microarray – biochemical, small-molecule microarray, 635/667 nm fluorescence, primary screen (AID 1148).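 Further: score merges 667nm spot fluorescence with signal-to-noise for antibody binding to printed compounds.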 As to conditions: higher = more signal.
Test [8] concerns the target Torsin-1A (Homo sapiens) (UniProt O14656). The test can be described thus: TOR1A wild-type binding on microarray – cell lysate, small-molecule microarray, lysate, 635/667 nm, primary screen (AID 1149). As to conditions: COS7 hTOR1A-WT lysate, 635 nm fluorescence, higher = more signal.
Test [9] has the same target. The experiment in a line: torsin A mutant lysate binding on microarrays – cell lysate, small-molecule microarray, COS7 lysate, 635/667 nm fluorescence, primary screen (AID 1150).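 Further: score pools 667 nm emission and signal to noise measuring lysate protein binding.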 As to conditions: COS7 hTOR1A mutant lysate, 635 nm fluorescence, higher = more signal.
Test [10] relates to Sonic hedgehog protein (Shh). The test can be described thus: Sonic hedgehog microarray binding compounds – biochemical, small-molecule microarray, 635/667 nm fluorescence, primary screen (AID 1151).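 Further: Shh protein binding to compounds spotted on small-molecule microarray slides; score combines spot fluorescence intensity with signal-to-noise across triplicate slides.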 As to conditions: 635 nm fluorescence, higher = more signal.

The source made the active and inactive calls. Unless noted, how the calls were made is not given here.

Streptavidin (Streptomyces avidinii), sequence (P22629 whole entry, looked up): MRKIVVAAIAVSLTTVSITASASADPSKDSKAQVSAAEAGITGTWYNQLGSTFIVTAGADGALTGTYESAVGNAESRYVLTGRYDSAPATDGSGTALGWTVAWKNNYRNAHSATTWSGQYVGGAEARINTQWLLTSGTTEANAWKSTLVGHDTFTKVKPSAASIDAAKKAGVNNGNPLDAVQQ
Torsin-1A (Homo sapiens), sequence (O14656 whole entry, looked up): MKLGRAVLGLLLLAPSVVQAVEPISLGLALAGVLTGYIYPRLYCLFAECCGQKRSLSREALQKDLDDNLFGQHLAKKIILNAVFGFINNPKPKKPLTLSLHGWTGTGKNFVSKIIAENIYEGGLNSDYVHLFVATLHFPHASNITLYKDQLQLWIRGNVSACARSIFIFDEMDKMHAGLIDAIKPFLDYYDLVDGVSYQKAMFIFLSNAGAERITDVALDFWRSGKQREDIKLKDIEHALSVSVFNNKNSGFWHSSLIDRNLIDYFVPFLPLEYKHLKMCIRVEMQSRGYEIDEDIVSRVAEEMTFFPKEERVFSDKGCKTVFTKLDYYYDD

On to `C=C(/C(=C/C[C@H](OC(=O)c1ccncc1)c1ccc(CO)o1)c1cnc2ccccc2c1)C(C)C`, for which the composite z-score amounted to 0.49 in test [1]; 1.42 in [6]; 0.0993 in [7]; 0.353 with Torsin-1A (Homo sapiens) [8]; 0.491 in the test with Torsin-1A (Homo sapiens) [9]; 1.97 in [10]. Moreover, the z-score was -0.259 (inactive) in test [2], -0.747 (inactive) in test [3], 1.58 (inactive) in test [4] and 0.0737 (inactive) in [5].
Turning to `CCCC[C@@H](O)C1=C(COC)C[C@H]2C(=O)N(Cc3ccccc3)C(=O)[C@H]2[C@H]1CO`, the composite z-score in [1] was 0.0314; in test [6], -0.0045; in test [7] it was -0.204; with Torsin-1A (Homo sapiens) [8], 0.707; with Torsin-1A (Homo sapiens) [9] it was 0.69; in test [10] it was 1.02. The z-score in [2] was -0.168 (inactive); in test [3], 0.102 (inactive); in test [4] it was 0.216 (inactive); in test [5] it was -0.566 (inactive).
`COC(=O)[C@@H]1N=C(c2ccc(OCCCO)cc2)O[C@@H]1c1ccccc1`: the composite z-score in [1] is -0.508; in test [6], -0.913; in test [7] it was -0.0762; with Torsin-1A (Homo sapiens) [8], 1.01; with Torsin-1A (Homo sapiens) [9], 0.695; in test [10], -0.703. For the same compound, the z-score in [2] is -1.64 (inactive); in test [3] it was -1.06 (inactive); in test [4] it was -0.594 (inactive); in test [5] it was -1.38 (inactive).
As to `CC(=O)N1CC2(CC2)CC1c1ccccc1` (stereo not given), the composite z-score in test [1] was 0.898; in test [6] it was 0.547; in test [7], 0.507; with Torsin-1A (Homo sapiens) [8], 0.192; with Torsin-1A (Homo sapiens) [9], 0.421; in [10], -0.515. Further, the z-score in test [2] was -0.283 (inactive); in test [3] it was 0.108 (inactive); in [4] it was 0.397 (inactive); in test [5] it was -0.366 (inactive).
On to `CCCN1C(=O)[C@]2(Cc3ccccc31)N=C(c1ccc(OCCCO)cc1)O[C@@H]2c1ccccc1`, for which the composite z-score in test [1] is 0.489; in [6], 0.899; in [7], -0.0087; with Torsin-1A (Homo sapiens) [8], 0.738; with Torsin-1A (Homo sapiens) [9] it was 0.423; in test [10], 1.12. Further, the z-score in [2] is -5.07 (inactive); in test [3] it was -2.3 (inactive); in test [4] it was 0.344 (inactive); in [5] it was -0.647 (inactive).
`NC(=O)[C@@]1(Cc2ccccc2)COC(c2ccc(OCCCO)cc2)=N1`: the composite z-score in test [1] is 0.0546; in test [6] it was -0.504; in test [7], 0.105; with Torsin-1A (Homo sapiens) [8], -0.475; with Torsin-1A (Homo sapiens) [9], 0.709; in [10], -0.429. Besides, the z-score in [2] is 0.257 (inactive); in test [3], 0.126 (inactive); in test [4], 2.24 (inactive); in [5] it was -1.34 (inactive).
Regarding `CCCCC(CC)C(O)C1C=CC2C(=O)N(c3ccccc3)C(=O)C2N1Nc1ccc(C#N)cc1` (stereo not given), the composite z-score in [1] was 0.648; in test [6], 1.18; in test [7] it was 0.722; in the test with Torsin-1A (Homo sapiens) [8] it was -0.064; in the test with Torsin-1A (Homo sapiens) [9], 0.68; in [10], -0.387. The z-score is 0.308 (inactive) in test [2], -1.55 (inactive) in test [3], 0.819 (inactive) in test [4] and 0.176 (inactive) in test [5].
In the case of `O=C1C2C=CC(C(O)c3cccc(O)c3)N(Nc3ccc([N+](=O)[O-])cc3)C2C(=O)N1c1ccccc1` (stereo not given), the composite z-score was 0.22 in [1]; 0.514 in [6]; 0.0649 in test [7]; 0.331 in the test with Torsin-1A (Homo sapiens) [8]; 0.132 with Torsin-1A (Homo sapiens) [9]; -0.164 in test [10]. For the same compound, the z-score in [2] is -0.933 (inactive); in test [3] it was -0.271 (inactive); in test [4], -0.257 (inactive); in test [5] it was -0.489 (inactive).
With `C=CCN1C(=O)[C@]2(CCC(=O)OC(C)(C)C)N=C(c3ccc(OCCCO)cc3)O[C@@H]2c2ccccc21`, the composite z-score in test [1] was 0.176; in [6] it was 0.0475; in [7] it was 0.0631; with Torsin-1A (Homo sapiens) [8], -0.0806; with Torsin-1A (Homo sapiens) [9], 0.19; in test [10] it was 1.71. Further, the z-score in [2] was -3.67 (inactive); in test [3] it was -0.149 (inactive); in test [4] it was 0.124 (inactive); in test [5], -1.99 (inactive).
As for `CCCNC(=O)[C@@]1(C)c2ccccc2C(=O)N(c2ccc(C)cn2)[C@H]1c1ccc(CO)cc1`, the composite z-score in test [1] was -0.297; in test [6], -0.516; in [7], 0.0398; in the test with Torsin-1A (Homo sapiens) [8] it was 0.399; in the test with Torsin-1A (Homo sapiens) [9], 0.266; in [10], 0.224. For the same compound, the z-score in test [2] was 0.242 (inactive); in test [3], -0.31 (inactive); in test [4], 1.29 (inactive); in test [5], -0.0049 (inactive).
For the compound `CCOC(=O)C[C@H]1[C@H](OC(=O)Cc2ccc3c(c2)OCO3)[C@@H](NC(=O)c2ccc3ccccc3n2)c2cc(OCCCO)ccc2N1C(=O)c1ccccc1`, the composite z-score in test [1] worked out at 0.151; in test [6], 0.386; in test [7], 0.0074; in the test with Torsin-1A (Homo sapiens) [8] it was 0.526; with Torsin-1A (Homo sapiens) [9] it was 0.302; in test [10], 0.826. For the same compound, the z-score is -0.301 (inactive) in test [2], -0.283 (inactive) in test [3], 7.23 (inactive) in test [4] and 0.613 (inactive) in [5].
As for `C=CCNC(=O)[C@@H]1[C@H]2C(=O)O[C@H](c3ccccc3)[C@H](c3ccccc3)N2[C@H](c2ccccc2OCCO)[C@@]12C(=O)N(C(=O)OCCOC)c1ccc(C#CC3(O)CCCCCC3)cc12`, the composite z-score in [1] was found to be 0.238; in test [6] it was 0.159; in [7], 0.115; with Torsin-1A (Homo sapiens) [8], 0.759; with Torsin-1A (Homo sapiens) [9], 0.631; in test [10] it was 1.58. Moreover, the z-score in test [2] was -4.26 (inactive); in test [3] it was -0.0868 (inactive); in test [4] it was -1.02 (inactive); in test [5], -0.965 (inactive).
For `COc1ccc([Si](C)(C)[C@@H]2[C@@H](CC(=O)N(CCO)Cc3ccccc3)O[C@]3(C(=O)N(Cc4cccc(N5CCCCC5=O)c4)c4ccccc43)[C@H]2C)cc1`, the composite z-score was 0.585 in test [1]; -0.402 in test [6]; 0.187 in test [7]; 0.961 in the test with Torsin-1A (Homo sapiens) [8]; 0.706 with Torsin-1A (Homo sapiens) [9]; 2.06 in test [10]. For the same compound, the z-score in test [2] is -4.76 (inactive); in test [3] it was -0.952 (inactive); in test [4], 0.716 (inactive); in test [5], 0.708 (inactive).
Take `[N-]=[N+]=Nc1ccccc1[C@@H]1OC(c2ccc(OCCCO)cc2)=N[C@]1(Cc1ccccc1)C(=O)N1CCCCC1`: the composite z-score in [1] came to 0.906; in test [6], 1.38; in test [7], 0.134; in the test with Torsin-1A (Homo sapiens) [8], 0.551; with Torsin-1A (Homo sapiens) [9], 1.37; in test [10] it was 1.15. Also, the z-score in test [2] was -4.4 (inactive); in test [3] it was 0.316 (inactive); in [4] it was 0.241 (inactive); in test [5], -0.894 (inactive).
On to `N[C@@H](Cc1ccccc1)C(=O)NCc1cn(Cc2ccccc2)nn1`, for which the composite z-score was -0.0432 in test [1]; 0.0584 in test [6]; 0.0464 in [7]; 1.14 with Torsin-1A (Homo sapiens) [8]; 0.186 with Torsin-1A (Homo sapiens) [9]; 0.822 in test [10]. Moreover, the z-score in test [2] was 0.609 (inactive); in test [3], 0.391 (inactive); in [4], 0.381 (inactive); in [5] it was -0.644 (inactive).
